Source: ChEMBL document CHEMBL4513146, “CO-ADD screening of Karazin Kharkiv National University (Ukraine) compounds”
Measured potencies and affinities stand elsewhere.

Columns and labels:
[1] = tested on: Staphylococcus aureus; conditions: Concentration 32 ug.mL-1;; ASSAY_TEST Inhibition of Bacterial Growth; detection method Absorption (OD600); MEDIA CAMHB; plate type 384well; NBS; CORNING #3640; time 18 hr
[2] = tested on: Escherichia coli; conditions: Concentration 32 ug.mL-1;; ASSAY_TEST Inhibition of Bacterial Growth; detection method Absorption (OD600); MEDIA CAMHB; plate type 384well; NBS; CORNING #3640; time 18 hr

SMILES | Inhibition [1] [%] | Inhibition [2] [%]
CCc1nnc2ccc(S(=O)(=O)N(Cc3cccc(OC)c3)c3ccc(F)cc3)cn12 | -0.44 | -12.34
Cc1cc2nn(CC(=O)Nc3ccc(F)cc3C)c(=O)n2c(Nc2ccc(F)cc2)n1 | 9.22 | -3.34
CCOc1ccccc1NC(=O)Cn1nc2c3c4c(sc3ncn2c1=O)CCCC4 | -4.82 | -7.86
Cc1ccc(Sc2nccn3c(=O)n(CC(=O)N4CCN(c5ccc(F)cc5)CC4)nc23)c(C)c1 | -13.09 | -20.44
CCOc1ccc(-n2ccn3c(SCC(=O)c4ccc(OC)cc4)nnc3c2=O)cc1 | 15.17 | -3.52
Cc1ccc(C)c(S(=O)(=O)Nc2ccc3nncn3n2)c1 | 15.24 | 1.21
CCc1ccccc1Sc1nccn2c(=O)n(CC(=O)NCc3cccs3)nc12 | 6.5 | -12.39
CCCCn1c(=O)c2sccc2n2c(=O)n(CC(=O)NC(C)C)nc12 | 6.34 | -3.44
COc1ccc(-c2cc3c4nnc(CCC(=O)NCc5ccc(OC)cc5OC)n4ccn3n2)cc1 | 16.19 | 5.82
COc1ccc(NC(=O)Cn2nc3cc(C)nc(Nc4cc(C)cc(C)c4)n3c2=O)cc1 | 9.51 | -1.23
O=C(CSc1nnc2c(=O)n(-c3cccc(F)c3)ccn12)N1CCN(c2ccc(F)cc2)CC1 | 3.76 | 1.02
Cc1ccc(CSc2nnc3c(=O)n(-c4ccc(Br)cc4)ccn23)cc1 | 13.68 | -2.08
O=C(Cn1nc2ccc(-c3ccccc3)nn2c1=O)N1CCN(c2ccc(F)cc2)CC1 | 10.02 | -0.36
O=c1c2nnc(SCc3ccccc3F)n2ccn1-c1ccc(Br)cc1 | 14.85 | -2.34
CCc1ccc(NC(=O)Cn2nc3c(Oc4cccc(OC)c4)nccn3c2=O)cc1 | 5.31 | -1.12
CN(C)C(=O)CSc1nnc2c(=O)n(-c3ccc(F)cc3)ccn12 | 8.32 | 0.14
O=C(Cn1nc2c3cc(-c4ccc(F)cc4)nn3ccn2c1=O)NCc1ccccc1Cl | 7.18 | -0.1

SMILES | Inhibition [1] [%] | Inhibition [2] [%]
COc1ccc(CNC(=O)CSc2nnc3c4cc(-c5ccccc5)nn4ccn23)cc1 | 9.71 | 1.16
O=c1c2sccc2n2c(=O)n(Cc3ccccc3Cl)nc2n1CCc1ccccc1 | 10.44 | 0.77
Cc1nnc2c(=O)n(CC(=O)Nc3ccc(C(C)C)cc3)c3ccccc3n12 | 18.68 | -2.69
Cc1cccc(C)c1NC(=O)Cn1nc2c3c4c(sc3ncn2c1=O)CCCC4 | 7.51 | -3.38
CCC(C)NC(=O)CSc1nnc2c(=O)n(Cc3ccc(F)cc3)ccn12 (stereo unspecified) | 1.4 | -9
O=C(Cn1nc2ccc(SCc3ccc(Cl)cc3)nn2c1=O)Nc1ccccc1C(F)(F)F | 4.98 | -5.74
O=C(CSc1nnc2c(=O)n(-c3ccccc3)ccn12)N1CCN(c2ccc(F)cc2)CC1 | 7.73 | -1.4
O=C(Cn1nc2c(SC3CCCCC3)nccn2c1=O)Nc1ccc(F)cc1 | 2.79 | -5.61
Cc1ccc(NC(=O)Cn2nc3c(N4CCCC4)nccn3c2=O)cc1Cl | 3.49 | -0.46
O=C(Cn1nc2c3cc(-c4ccc(F)cc4)nn3ccn2c1=O)Nc1ccccc1 | -11.01 | -1.34
Cc1ccc(-c2cc3c4nn(CC(=O)Nc5cccc(Br)c5)c(=O)n4ccn3n2)cc1 | 8.15 | 0.32
O=C(Cn1nc2c3cc(F)ccc3ncn2c1=O)Nc1ccc2c(c1)OCO2 | 5.65 | -3
CCc1nnc2ccc(S(=O)(=O)N(Cc3ccc(OC)cc3)c3cccc(F)c3)cn12 | -1.45 | -12.26
O=c1n(Cc2nc(-c3ccc4c(c3)OCO4)no2)nc2ccc(-c3ccccc3)nn12 | -9.1 | -9.98
Cc1cccc(-c2nc(CSc3nc4ccccc4n4c(C)nnc34)c(C)o2)c1 | 9.9 | 1.23
Cc1ccc(-c2ccc3nn(CC(=O)Nc4ccc(Cl)cc4F)c(=O)n3n2)cc1 | 8.27 | -2.22
